From PubChem BioAssay (EPA / NIEHS)
Values joined by “and” are separate entries in the source; they are usually repeats but may differ in a detail not shown here. Equal values may be shown once. Results filed as inconclusive are left out. The source holds several records for some structures; these can differ, active in one and inactive in another. Active and inactive are the calls of the source. How the source made its calls, unless noted: active means hit-call score of the fitted dose curve at least 0.9, where 1 is the maximum; inactive means score below 0.9.

How the values were obtained:
[1] = read-out: Macrophage colony-stimulating factor (MCSF), CSF1 (gene 1435); experiment: BSK_LPS_MCSF: BioMAP Diversity Plus: LPS Assay for Macrophage colony-stimulating factor (MCSF) Biomarker Activity (AID 2283083); settings: primary human HUVEC with PBMC; actives raise or lower the signal
Summary of the method: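 Bidirectional fit versus DMSO of ELISA-measured M-CSF in co-cultured human umbilical vein endothelial cells and PBMC, sampled 24 h after dosing.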

[2] = read-out: Tissue Factor, F3 (gene 2152); experiment: BSK_LPS_TissueFactor: BioMAP Diversity Plus: LPS Assay for Tissue Factor Biomarker Activity (AID 2283084); settings: primary human HUVEC with PBMC; actives raise or lower the signal
Summary of the method: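 Read-out: CD142 ELISA, 24 h. System: LPS-driven human endothelial/PBMC co-culture. Analysis: up- or down-signal fitted against DMSO.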

[3] = read-out: Tumor necrosis factor (Homo sapiens) (UniProt P01375); experiment: BSK_LPS_TNFa: BioMAP Diversity Plus: LPS Assay for Tumour Necrosis Factor alpha (TNFa) Biomarker Activity (AID 2283085); settings: primary human HUVEC with PBMC; actives raise or lower the signal;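 on AC50: TNFa protein level quantified by ELISA in the co-culture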
Summary of the method: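 TNFa was quantified by ELISA in LPS-activated co-cultures of human endothelial cells and PBMC, 24 h post-dosing. Both increases and decreases versus DMSO were fitted.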

[4] = read-out: Vascular cell adhesion molecule 1 (VCAM1), VCAM1 (gene 7412); experiment: BSK_LPS_VCAM1: BioMAP Diversity Plus: LPS Assay for Vascular cell adhesion molecule 1 (VCAM1) Biomarker Activity (AID 2283086); settings: primary human HUVEC with PBMC; actives raise or lower the signal
Summary of the method: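 VCAM-1 quantified by ELISA in an LPS-activated co-culture of human endothelial cells and peripheral blood mononuclear cells, read 24 h post-treatment. Fitted in both directions versus DMSO; parallel SRB staining flags overt cytotoxicity.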

[5] = read-out: CD38, CD38 (gene 952); experiment: BSK_SAg_CD38: BioMAP Diversity Plus: SAg Assay for CD38 Biomarker Activity (AID 2283087); settings: primary human HUVEC with PBMC; actives raise or lower the signal
Summary of the method: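 CD38 quantified by ELISA (fluorescence) in a superantigen-activated endothelial cell–PBMC co-culture at 24 h post-dose. Activity fitted in both directions relative to DMSO; parallel SRB and Alamar Blue cytotoxicity read-outs.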

[6] = read-out: CD40, CD40 (gene 958); experiment: BSK_SAg_CD40: BioMAP Diversity Plus: SAg Assay for CD40 Biomarker Activity (AID 2283088); settings: primary human HUVEC with PBMC; actives raise or lower the signal
Summary of the method: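 Endpoint derived by fitting increases or decreases versus DMSO controls. CD40 is detected by fluorescence ELISA in a human vascular co-culture of endothelium and PBMC at 24 h.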

[7] = read-out: Monocyte Chemoattractant Protein-1 (MCP1), CCL2 (gene 6347); experiment: BSK_SAg_MCP1: BioMAP Diversity Plus: SAg Assay for Monocyte Chemoattractant Protein-1 (MCP1) Biomarker Activity (AID 2283090); settings: primary human HUVEC with PBMC; actives raise or lower the signal
Summary of the method: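 Values derive from bidirectional fitting of ELISA-measured MCP1 against DMSO controls. Readings were taken 24 h after dosing human vascular endothelial cells co-cultured with peripheral blood mononuclear cells under superantigen stimulation.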

[8] = read-out: E-selectin (Homo sapiens) (UniProt P16581); experiment: BSK_SAg_Eselectin: BioMAP Diversity Plus: SAg Assay for Eselectin Biomarker Activity (AID 2283091); settings: primary human HUVEC with PBMC; actives raise or lower the signal
Summary of the method: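 Endpoint values derive from bidirectional fitting relative to DMSO, using ELISA-measured E-selectin in a human vascular co-culture (umbilical vein endothelium plus PBMC) sampled 24 h after dosing.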

[9] = read-out: Monokine induced gamma interferon (MIG), CXCL9 (gene 4283); experiment: BSK_SAg_MIG: BioMAP Diversity Plus: SAg Assay for Monokine induced gamma interferon (MIG) Biomarker Activity (AID 2283092); settings: primary human HUVEC with PBMC; actives raise or lower the signal
Summary of the method: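 Values reflect bidirectional fitting of ELISA-measured MIG against DMSO vehicle, taken 24 h after dosing of a co-culture of human umbilical vein endothelial cells and peripheral blood mononuclear cells.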

[10] = BSK_SAg_PBMCCytotoxicity: PBMC Cytotoxicity Assessment in the BioMAP Diversity Plus: SAg Assay (AID 2283093); settings: primary human HUVEC with PBMC;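 further: PBMC viability measured as Alamar Blue reduction fluorescence at 546/580 nm; fitted both ways against DMSO so a hit may be loss or gain of signal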;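 on AC50: PBMC superantigen activated with SEB plus TSST-1 one hour after compound addition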
Summary of the method: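 Alamar Blue reduction (6 h, 546/580 nm) reports PBMC cytotoxicity after 90 h superantigen activation (SEB, TSST-1; 20 ng/mL final each) with 1 h compound pre-treatment. Gain or loss of signal fitted versus DMSO.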

[11] = read-out: Interleukin-8 (IL8), CXCL8 (gene 3576); experiment: BSK_SAg_IL8: BioMAP Diversity Plus: SAg Assay for Interleukin-8 (IL8) Biomarker Activity (AID 2283094); settings: primary human HUVEC with PBMC; actives raise or lower the signal
Summary of the method: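 ELISA readout of IL-8 from a superantigen-activated endothelial/PBMC primary human co-culture, taken 24 h post-dosing and fitted in both directions against DMSO; parallel SRB total-protein staining flags overt cytotoxicity.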

[12] = BSK_SAg_SRB: Viability Assessment in the BioMAP Diversity Plus: SAg Assay (AID 2283096); settings: primary human HUVEC with PBMC;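 further: cells read one day after compound addition; hits may be either gain or loss of signal compared with DMSO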
Summary of the method: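 This overt-cytotoxicity endpoint quantifies protein in human endothelial/PBMC co-cultures at 24 h using SRB absorbance (560 nm) after trichloroacetic acid fixation. Values reflect signal change from the DMSO negative control, fitted bidirectionally.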

[13] = target: human CYP2B6, CYP2B6 (gene 1555) (UniProt P20813); experiment: NVS_ADME_hCYP2B6: NovaScreen (NVS) CYP450-related Enzyme Activity (ADME) Assay for human CYP2B6 (AID 2283101; active means hit-call score of the fitted dose curve at least 0.9, where 1 is the maximum)
human CYP2B6, CYP2B6 (gene 1555), sequence (P20813 whole entry, looked up): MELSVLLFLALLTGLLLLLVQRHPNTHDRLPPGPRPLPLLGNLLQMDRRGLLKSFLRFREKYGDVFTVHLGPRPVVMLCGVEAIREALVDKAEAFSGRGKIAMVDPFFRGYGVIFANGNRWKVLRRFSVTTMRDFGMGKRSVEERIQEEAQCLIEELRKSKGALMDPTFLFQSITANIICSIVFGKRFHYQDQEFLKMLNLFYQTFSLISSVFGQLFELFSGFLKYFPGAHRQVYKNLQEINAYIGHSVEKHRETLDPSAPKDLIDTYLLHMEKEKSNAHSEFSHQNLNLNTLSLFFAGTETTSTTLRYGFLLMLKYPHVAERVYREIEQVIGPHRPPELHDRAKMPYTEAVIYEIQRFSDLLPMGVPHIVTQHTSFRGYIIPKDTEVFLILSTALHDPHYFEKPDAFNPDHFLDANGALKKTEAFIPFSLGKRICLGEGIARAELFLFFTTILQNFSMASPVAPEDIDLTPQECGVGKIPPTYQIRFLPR
Summary of the method: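 Compounds were first screened in duplicate at 10 uM against recombinant enzyme, with the fluorescent product measured after 1 hour. Active compounds were retested over a concentration series. Loss of fluorescence versus acetonitrile control was scored as reduced enzyme activity.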

[14] = BSK_SAg_Proliferation: Cell Proliferation Assessment in the BioMAP Diversity Plus: SAg Assay (AID 2283095); settings: primary human HUVEC with PBMC;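 further: relative cell number as total protein by SRB absorbance in sub-confluent culture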
Summary of the method: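 Relative cell number in the endothelial cell/PBMC co-culture was quantified at 96 h by SRB staining (0.1% SRB, 10% TCA fixation, read at 560 nm). Curves were fitted in both directions relative to DMSO baseline.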

[15] = read-out: CD69, CD69 (gene 969); experiment: BSK_SAg_CD69: BioMAP Diversity Plus: SAg Assay for CD69 Biomarker Activity (AID 2283089); settings: primary human HUVEC with PBMC; actives raise or lower the signal;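 further: cell surface CD69 protein quantified by ELISA with fluorescence detection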
Summary of the method: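 Values derive from bidirectional fitting relative to DMSO vehicle. Cells: umbilical vein endothelium plus peripheral blood mononuclear cells, treated 24 h before fluorescent ELISA for CD69.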

[16] = target: human CYP19A1, CYP19A1 (gene 1588) (UniProt P11511); experiment: NVS_ADME_hCYP19A1: NovaScreen (NVS) CYP450-related Enzyme Activity (ADME) Assay for human CYP19A1 (AID 2283098; active means hit-call score of the fitted dose curve at least 0.9, where 1 is the maximum)
human CYP19A1, CYP19A1 (gene 1588), sequence (P11511 whole entry, looked up): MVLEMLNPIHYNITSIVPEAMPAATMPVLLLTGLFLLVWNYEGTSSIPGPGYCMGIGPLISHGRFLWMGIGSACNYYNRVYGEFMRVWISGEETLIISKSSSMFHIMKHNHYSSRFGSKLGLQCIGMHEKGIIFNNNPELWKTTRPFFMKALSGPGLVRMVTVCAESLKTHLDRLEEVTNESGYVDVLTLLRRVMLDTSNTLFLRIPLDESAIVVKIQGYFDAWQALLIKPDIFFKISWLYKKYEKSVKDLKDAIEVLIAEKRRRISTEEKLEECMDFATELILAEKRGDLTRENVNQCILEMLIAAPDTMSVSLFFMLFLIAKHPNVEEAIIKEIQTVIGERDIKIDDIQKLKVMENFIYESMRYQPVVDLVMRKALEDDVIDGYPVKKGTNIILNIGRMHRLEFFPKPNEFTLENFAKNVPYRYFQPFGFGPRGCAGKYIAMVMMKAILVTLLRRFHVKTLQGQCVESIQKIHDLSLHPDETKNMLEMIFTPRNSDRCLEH
Summary of the method: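 Compounds were first screened at 10 uM in duplicate against purified enzyme, with a fluorogenic substrate and fluorescence intensity detection after 0.5 h. Inhibition appears as reduced signal against acetonitrile control.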

[17] = target: human CYP1A1, CYP1A1 (gene 1543) (UniProt P04798); experiment: NVS_ADME_hCYP1A1: NovaScreen (NVS) CYP450-related Enzyme Activity (ADME) Assay for human CYP1A1 (AID 2283100; active means hit-call score of the fitted dose curve at least 0.9, where 1 is the maximum)
human CYP1A1, CYP1A1 (gene 1543), sequence (P04798 whole entry, looked up): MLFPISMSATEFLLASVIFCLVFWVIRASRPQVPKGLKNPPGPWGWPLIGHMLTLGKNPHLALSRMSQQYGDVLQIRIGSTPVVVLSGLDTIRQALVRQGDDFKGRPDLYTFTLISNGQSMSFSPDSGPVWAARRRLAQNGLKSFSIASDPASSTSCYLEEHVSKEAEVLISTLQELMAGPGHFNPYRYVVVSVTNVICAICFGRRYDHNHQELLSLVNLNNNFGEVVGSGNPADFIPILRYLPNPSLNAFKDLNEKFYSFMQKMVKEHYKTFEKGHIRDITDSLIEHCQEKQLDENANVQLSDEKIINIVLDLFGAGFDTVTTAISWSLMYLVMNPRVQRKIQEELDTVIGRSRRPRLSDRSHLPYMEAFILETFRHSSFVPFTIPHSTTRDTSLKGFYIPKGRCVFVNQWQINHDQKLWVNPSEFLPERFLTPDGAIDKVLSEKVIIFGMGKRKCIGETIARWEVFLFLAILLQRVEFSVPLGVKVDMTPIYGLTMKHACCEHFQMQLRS
Summary of the method: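 Inhibition of recombinant CYP1A1 turnover was assessed fluorometrically in a biochemical format 1 h after compound exposure. Testing began at 10 uM in duplicate and progressed to concentration series reaching 20 uM, with on-plate positive and negative controls.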

[18] = target: human CYP1A2, CYP1A2 (gene 1544) (UniProt P05177); experiment: NVS_ADME_hCYP1A2: NovaScreen (NVS) CYP450-related Enzyme Activity (ADME) Assay for human CYP1A2 (AID 2283102; active means hit-call score of the fitted dose curve at least 0.9, where 1 is the maximum;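 further: fluorescence from turnover of a fluorogenic substrate by recombinant insect-cell CYP1A2; potency for inhibition since loss of fluorescence marks reduced CYP1A2 activity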)
human CYP1A2, CYP1A2 (gene 1544), sequence (P05177 whole entry, looked up): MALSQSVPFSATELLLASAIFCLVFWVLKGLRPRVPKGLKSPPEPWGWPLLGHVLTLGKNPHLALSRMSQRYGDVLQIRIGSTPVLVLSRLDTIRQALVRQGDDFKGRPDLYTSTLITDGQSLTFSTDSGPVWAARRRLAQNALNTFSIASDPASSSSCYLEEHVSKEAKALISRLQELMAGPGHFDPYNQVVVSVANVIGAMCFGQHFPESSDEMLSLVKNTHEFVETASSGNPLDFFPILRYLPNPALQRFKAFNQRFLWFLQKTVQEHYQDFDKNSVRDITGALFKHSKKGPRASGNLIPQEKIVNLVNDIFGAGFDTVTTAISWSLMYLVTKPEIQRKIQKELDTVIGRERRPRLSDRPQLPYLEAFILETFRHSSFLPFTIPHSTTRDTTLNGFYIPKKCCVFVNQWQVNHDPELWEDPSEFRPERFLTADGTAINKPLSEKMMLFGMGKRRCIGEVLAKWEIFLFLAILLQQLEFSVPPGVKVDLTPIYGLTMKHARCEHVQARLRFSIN
Summary of the method: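 Inhibition scored as decrease in fluorescent product versus acetonitrile negative control. Enzyme: insect-cell recombinant human CYP1A2, substrate-specific, cell-free. Reading at 0.5 h; 10 uM duplicate initial screen with positive and negative controls on every plate.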

[19] = target: human CYP2D6, CYP2D6 (gene 1565) (UniProt P10635); experiment: NVS_ADME_hCYP2D6: NovaScreen (NVS) CYP450-related Enzyme Activity (ADME) Assay for human CYP2D6 (AID 2283107; active means hit-call score of the fitted dose curve at least 0.9, where 1 is the maximum)
human CYP2D6, CYP2D6 (gene 1565), sequence (P10635 whole entry, looked up): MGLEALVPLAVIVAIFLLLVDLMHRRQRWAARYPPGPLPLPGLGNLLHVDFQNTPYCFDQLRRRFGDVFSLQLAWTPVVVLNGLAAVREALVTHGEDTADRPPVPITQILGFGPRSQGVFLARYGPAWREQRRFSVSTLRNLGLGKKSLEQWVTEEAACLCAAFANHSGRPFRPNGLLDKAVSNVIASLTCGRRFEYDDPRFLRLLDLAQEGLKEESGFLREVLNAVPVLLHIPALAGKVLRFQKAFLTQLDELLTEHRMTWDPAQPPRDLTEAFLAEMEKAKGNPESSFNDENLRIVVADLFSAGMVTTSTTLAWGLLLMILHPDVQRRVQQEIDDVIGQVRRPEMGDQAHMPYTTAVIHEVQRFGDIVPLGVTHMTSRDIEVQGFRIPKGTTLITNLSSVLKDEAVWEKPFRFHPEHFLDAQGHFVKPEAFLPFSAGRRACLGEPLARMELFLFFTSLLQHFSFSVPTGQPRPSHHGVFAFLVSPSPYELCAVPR
Summary of the method: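 Biochemical fluorescence assay, insect-cell-derived enzyme. Read at 1 h; inhibition taken from loss of signal against acetonitrile. Screened at 10 uM in duplicate, with concentration series for actives.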

Measured: AC50

E-selectin (Homo sapiens), sequence (P16581 whole entry, looked up): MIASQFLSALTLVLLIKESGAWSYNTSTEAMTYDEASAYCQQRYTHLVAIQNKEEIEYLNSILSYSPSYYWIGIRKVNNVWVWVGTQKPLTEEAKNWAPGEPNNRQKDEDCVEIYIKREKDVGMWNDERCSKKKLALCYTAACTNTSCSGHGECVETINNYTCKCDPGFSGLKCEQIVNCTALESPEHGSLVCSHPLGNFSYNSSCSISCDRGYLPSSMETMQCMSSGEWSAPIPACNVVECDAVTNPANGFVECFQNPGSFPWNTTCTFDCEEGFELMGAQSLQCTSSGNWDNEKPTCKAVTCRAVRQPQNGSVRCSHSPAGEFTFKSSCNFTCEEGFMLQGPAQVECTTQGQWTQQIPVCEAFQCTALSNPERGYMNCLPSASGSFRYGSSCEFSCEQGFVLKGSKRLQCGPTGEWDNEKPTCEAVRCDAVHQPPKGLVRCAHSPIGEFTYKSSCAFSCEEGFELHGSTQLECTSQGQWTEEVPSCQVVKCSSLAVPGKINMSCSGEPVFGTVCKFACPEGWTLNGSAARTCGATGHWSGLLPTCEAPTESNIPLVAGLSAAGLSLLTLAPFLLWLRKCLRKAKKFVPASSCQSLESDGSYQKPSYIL
Tumor necrosis factor (Homo sapiens), sequence (P01375 whole entry, looked up): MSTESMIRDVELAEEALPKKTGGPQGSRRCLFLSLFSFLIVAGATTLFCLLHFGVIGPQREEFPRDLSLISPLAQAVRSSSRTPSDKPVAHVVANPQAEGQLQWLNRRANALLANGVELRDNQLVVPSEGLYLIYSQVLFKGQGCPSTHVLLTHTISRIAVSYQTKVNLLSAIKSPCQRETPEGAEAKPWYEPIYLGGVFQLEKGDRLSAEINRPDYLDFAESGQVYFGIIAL

CN(Cc1cnc2nc(N)nc(N)c2n1)c1ccc(C(=O)N[C@@H](CCC(=O)O)C(=O)O)cc1
not listed: [14] | [15] | [16] | [17] | [18] | [19]
inactive: all other assays above

CCCCCCCCCCCC
inactive: [1] | [2] | [5] | [6] | [7] | [8] | [9] | [10] | [11] | [12]
active: [2] 16.7 µM | [3] 28.7 µM and 20.7 µM | [4] 33 µM and 31 µM

CCCCCCCCCCCCCCC
not listed: [4] | [13] | [15] | [16] | [17] | [18] | [19]
inactive: all other assays above

CN(C)CCOC(c1ccccc1)c1ccccc1
not listed: [1] | [4] | [13] | [15] | [16] | [17] | [18] | [19]
inactive: all other assays above

Cc1ccc(C(=O)c2ccccc2)cc1
not listed: [4] | [13] | [14] | [15] | [16] | [17] | [18] | [19]
inactive: all other assays above

CCCCc1oc2ccccc2c1C(=O)c1cc(I)c(OCCN(CC)CC)c(I)c1
active: [1] 10.8 µM | [2] 25.2 µM | [3] 23.5 µM | [5] 12.4 µM | [6] 10.5 µM | [15] 11.4 µM | [7] 20.5 µM | [8] 22.7 µM | [9] 22.9 µM | [10] 8.86 µM | [11] 15.1 µM | [12] 13.4 µM

CCCCCCc1ccc(N)cc1
inactive: [16]

CCCCCCCCCCCCOS(=O)(=O)O
not listed: [4] | [13] | [14] | [15] | [16] | [17] | [18] | [19]
inactive: all other assays above

C=CC(=C)CC/C=C(\C)CCC=C(C)C
active: [7] 0.042 µM
not listed: [4] | [13] | [15] | [16] | [17] | [18] | [19]
inactive: all other assays above

CCCCCC(C)OC(=O)COc1ccc(Cl)c2cccnc12 (stereo not given)
active: [18] 0.751 µM
inactive: [17]

Clc1ccc(Nc2nnc(Cc3ccncc3)c3ccccc23)cc1
not listed: [4] | [13] | [15] | [16] | [17] | [18] | [19]
inactive: all other assays above

O=C(c1ccccc1)c1ccccc1
not listed: [4] | [13] | [15] | [16] | [17] | [18] | [19]
inactive: all other assays above

c1cc[nH]c1
inactive: [19]

CCCCCc1ccc(O)cc1
active: [1] 27.2 µM | [2] 29 µM | [3] 31.4 µM | [5] 33.6 µM | [6] 29.6 µM | [7] 27.5 µM | [8] 26.8 µM | [9] 36.7 µM | [10] 13.5 µM | [11] 30.6 µM | [14] 15.3 µM | [12] 25.9 µM

N=C(N)c1ccc(OCCCCCOc2ccc(C(=N)N)cc2)cc1
inactive: [2] | [3] | [5] | [6] | [7] | [8] | [9] | [10] | [12]
active: [1] 13.5 µM | [11] 6.91 µM | [14] 13.6 µM

Cc1[nH]nc2c1N=C(c1ccccc1Cl)c1cc([N+](=O)[O-])ccc1N2
active: [1] 3.38 µM | [2] 4.61 µM | [3] 4.86 µM | [5] 5.77 µM | [6] 4.7 µM | [7] 3.44 µM | [8] 4.48 µM | [9] 8.28 µM | [11] 0.893 µM | [14] 1.94 µM | [12] 2.15 µM
inactive: [10]

CCOC(=O)CN[C@@H](C(=O)N1CC[C@H]1C(=O)NCc1ccc(/C(N)=N/O)cc1)C1CCCCC1
not listed: [4] | [13] | [14] | [15] | [16] | [17] | [18] | [19]
inactive: all other assays above
